Measured values as given in PubChem BioAssay (NCI).
This is part of a sample that, as a whole, favours compounds with a hit. Of some 83,000 tested, about 20% had one in any assay.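 Testing used 96-well plates and a 48-hour single-concentration exposure. Example: -40 means 40% of the starting cells died.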 Values without a mark were called inactive. The source made the active and inactive calls. The calls were made as follows: active = growth percent below 10; inactive = the rest.

What was measured:
Experiment in all cases: NCI-60 one-dose screen, 48 h (100 = growth as untreated, 0 = no growth, -100 = all killed)
Conditions in all cases: 10 µM unless noted
RPMI-8226 leukemia = test system: RPMI-8226 leukemia
OVCAR-8 ovarian = test system: OVCAR-8 ovarian
OVCAR-5 ovarian = test system: OVCAR-5 ovarian
SK-OV-3 ovarian = test system: SK-OV-3 ovarian
IGROV1 ovarian = test system: IGROV1 ovarian
OVCAR-3 ovarian = test system: OVCAR-3 ovarian
HS 578T breast = test system: HS 578T breast
NCI/ADR-RES ovarian = test system: NCI/ADR-RES ovarian
T-47D breast = test system: T-47D breast
OVCAR-4 ovarian = test system: OVCAR-4 ovarian

Row | Structure (SMILES) | growth (RPMI-8226 leukemia) | growth (OVCAR-8 ovarian) | growth (OVCAR-5 ovarian) [%] | growth (SK-OV-3 ovarian) | growth (IGROV1 ovarian) | growth (OVCAR-3 ovarian) | growth (HS 578T breast) | growth (NCI/ADR-RES ovarian) | growth (T-47D breast) | growth (OVCAR-4 ovarian)
1 | S=C(Nc1ccc(C2=NCCN2)cc1)Nc1ccc(C2=NCCN2)cc1 | 94.4% | 96.2% | 97.7 | 108% | 108% | 110% | 110% | 93.2% | 83.2% | 
2 | CCC(C)CC(CC)NCCN1CCN(C(CC)CC(C)CC)C1=S (centres undefined) | -46.2% (active) | 62.7% | 37.2 | 56.2% | 52.7% | 39.5% | 67.2% | 56.4% | -9.85% (active) | 
3 | O=C1NC(=O)/C(=C\c2ccccc2)C2=C1CCCC2 | 51.3% | -6.04% (active) | 80 |  |  | -73.9% (active) | 35.2% | 61.2% | 198% | 91.2%
4 | Cc1cc(C(=O)O)c(C)cc1C(=O)O | 102% | 104% | 96 | 106% | 85.3% | 136% | 122% |  | 104% | 
5 | Cn1c(N)c(N=O)c(=O)[nH]c1=O | 83.9% | 104% | 106 | 115% | 107% | 112% | 99.8% | 103% | 98% | 
6 | CCN(CC)c1ccc(N=Nc2cc(Cl)ccc2Cl)c(NC(=O)CCC(=O)O)c1 | 97.6% | 89.2% | 92.5 | 97.5% | 92.2% | 96.8% | 95.1% | 95.5% | 90.2% | 
7 | COc1c(C)c2c(c(O)c1C/C=C(\C)CCC(=O)OCCN1CCOCC1)C(=O)OC2 | 16% | 16.9% | 36.8 | 31.4% | 13% | 36.1% | 50.4% | 21.5% | 29.3% | 
8 | c1coc([C@@H]2C[C@@H]3Cc4ccc5ccccc5c4N2O3)c1 | 97.3% | 99.4% | 90.8 | 103% | 113% | 114% | 110% | 99.8% | 104% | 
9 | O=C(/C(=N/O)S(=O)(=O)c1ccccc1)c1cccs1 | 101% | 104% | 118 | 94% | 109% | 109% | 118% |  | 93.2% | 
10 | O=C(O)c1ccccc1C(=O)OC1CCCC2CCCC21 (centres undefined) | 111% | 106% | 99.2 | 112% |  | 122% |  | 99% | 96.1% | 
11 | O=C(c1ccccc1)c1ccco1 | 101% | 98.2% |  | 104% | 99.5% | 108% | 118% | 95.7% | 97% | 99.4%
12 | N#Cc1cccc(/C=C(/C(=O)c2ccccc2)c2ccccc2)c1 | -4.62% (active) | 20.4% |  | 110% | 73.8% | 36.4% | 55.4% | 40.1% | 74.4% | 50.9%
13 | O=C(Nc1ccccc1Cl)c1cnc2ccc(C3CCNCC3)cn12 | 108% | 65.5% |  | 40.3% | -50.5% (active) | 62.2% | 9.47% (active) | 90.5% | 51.8% | 101%
14 | COc1cc2c(-c3nc4cc(Cl)c(F)cc4s3)cc(=O)oc2c(C)c1OC | -56% (active) | -58.8% (active) |  | -85% (active) | -43.6% (active) | -98.6% (active) | -0.186% (active) | -10% (active) | -14.1% (active) | -92.9% (active)
15 | CCOc1cc(-c2ccc[nH]2)[nH]c1/C=C1\N=C(C)C(C(=O)OC)=C1C | -40.5% (active) | -45.8% (active) |  | -63.7% (active) | -45% (active) |  | -23.3% (active) | -58.7% (active) | -63.8% (active) | -38.6% (active)
16 | O=C(C=C=Nc1ccccc1)C(=O)N=C=Cc1ccccc1 | -59.5% (active) | 60.8% |  | 107% | 51.5% | 13.5% | 94.8% | 65.5% | 17.7% | 50.6%
17 | NC(=O)NN=C(C1CC1)C1CC1 | 114% | 123% |  | 104% | 109% | 106% | 97% | 105% | 107% | 104%
18 | COc1ccc(C2CC(c3ccc(OC)c(OC)c3)=NN2C(=O)c2cc(OC)c(OC)c(OC)c2)c(OC)c1 (centres undefined) | 92.4% | 91.2% | 93 |  | 61.6% | 52.9% | 49.6% | 53.2% | 82% | 
19 | COc1ccc(-c2cc(C(=O)Nc3nc4cc(C)c(C)cc4s3)nc3cc(-c4ccccc4)nn23)cc1OC | 88% | 110% |  | 105% | 122% | 138% | 111% | 102% | 103% | 106%
20 | c1cncc(CNc2ccccc2-c2nnc(Nc3ccc4c(c3)OCO4)o2)c1 | 27.5% | 26.1% |  | -3.15% (active) | 25.2% | -22% (active) | 35.4% | 19.4% | 43.5% | 36.3%
21 | CCCCCCCCCCCCCCCCN=C(CC(=O)O)C(=O)O | 103% | 107% |  | 105% | 88.6% | 107% | 96.9% | 105% | 102% | 34.8%
22 | CC(C)c1ccc(C(=O)Nc2sc3c(CN(C)C)c(O)ccc3c2C(N)=O)cc1 | -31.8% (active) | 51.5% | 59.4 | 70.6% |  | 62.7% | 69.1% | 51.6% | 54.2% | 
23 | CN(CC(=O)N(Cc1ccc(C2CCCCC2)cc1)c1ccc(C(=O)O)cc1)S(=O)(=O)c1c(F)c(F)c(F)c(F)c1F | 11.3% | 6.02% (active) |  | 106% | -24.8% (active) | -83.1% (active) | 18.5% | 87.7% | -6.87% (active) | 83.8%
24 | O=C1NCC(Nc2ccc(Br)cc2Cl)C(=O)N1 (centres undefined) | 110% | 130% |  | 105% | 108% | 114% | 105% |  | 99.6% | 111%
25 | CC(NC(=O)C(C)Oc1ccc(Cl)cc1Cl)C(=O)O (centres undefined) | 125% | 107% | 95.7 | 102% | 84.8% |  |  | 96.7% | 108% | 
26 | Cc1ccc(C(C)C)cc1NC(=O)Nc1ccc([N+](=O)[O-])cc1 | -61.9% (active) | 15.2% |  | 7.01% (active) | 6.68% (active) | -21.9% (active) | 14.7% | -10.7% (active) | 0.428% (active) | 28.2%
27 | O=C1NCN(c2ccccc2)C12CCN(CCCC(c1ccc(F)cc1)c1ccc(F)cc1)CC2 | 102% | 66.1% |  | 73.4% | 47.7% | 66.8% | 69.3% | 69.9% | 94.2% | 48.5%
28 | O=C(/C=C/c1cccnc1)NCCCCC1CCCN(C(=O)c2ccccc2)C1 (centres undefined) | 36.9% | 22% |  | 91.6% | 33.8% | 74.7% | 52.2% | 32.1% | 47.3% | 89.2%
29 | CSc1ccc2c(c1)N(CCC1CCCCN1C)c1ccccc1S2 (centres undefined) | 26.3% | 69.9% |  | 81% | 36.4% | 92.3% | 47.6% | 65.6% |  | 64%
